Compounds without any hit were thinned out: in the full panel of roughly 83,000, 20% have a hit.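 Values shown are percent growth following 48 h exposure of cells in 96-well plates to a single concentration of compound; below 10 was considered active.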 Values without a mark were called inactive. Calls of active or inactive are those of the source.

What all share (test): NCI-60 one-dose screen, 48 h (100 = growth as untreated, 0 = no growth, -100 = all killed)
What all share (settings): 10 µM unless noted

In assay [1] the test system is SK-MEL-2 melanoma.
The test system of assay [2] is EKVX NSCLC.
The test system of assay [3] is SN12C renal.
For assay [4], the system named is UO-31 renal.
Assay [5] relates to TK-10 renal.
Assay [6] has as its system ACHN renal.
Assay [7] relates to CAKI-1 renal.
The subject of assay [8] is A498 renal.
For assay [9], the system named is CCRF-CEM leukemia.
Assay [10] has as its system MOLT-4 leukemia.
Assay [11] deals with SR leukemia.
Assay [12] relates to OVCAR-8 ovarian.
Assay [13] deals with OVCAR-5 ovarian.
In assay [14] the test system is OVCAR-4 ovarian.
In assay [15] the test system is SK-OV-3 ovarian.
The subject of assay [16] is IGROV1 ovarian.
Assay [17] relates to OVCAR-3 ovarian.
Assay [18] relates to HS 578T breast.
For assay [19], the system named is NCI/ADR-RES ovarian.

Take `NC(=O)C1(Nc2ccc(Br)cc2)CCCC1`: the growth in [1] was 101%; in assay [2], 92%; in [3], 102%; in [4] it was 86.3%; in [5] it was 104%; in assay [6] it was 101%. For the same molecule, the growth is 103% in assay [7]; 99.8% in assay [8]; 99.8% in [9]; 99% in assay [10]; 84.3% in assay [11]; 102% in [12]. Besides, the growth in assay [13] was 96.7%; in assay [14], 115%; in [15], 103%; in assay [16], 108%; in assay [17], 113%; in assay [18] it was 111%. Further, the growth in assay [19] is 111%.

`CC([C@H]1CCC2C3CCC4C[C@@H](NC=O)CC[C@]4(C)C3CC[C@@]21C)N(C)C` (some centres undefined): the growth in assay [1] is -7.03% (active); in [2], 29%; in assay [3] it was 19.9%; in assay [4], 0.264% (active); in [5], 49.1%; in [6] it was 6.15% (active). The growth in [7] is -10.1% (active); in assay [8] it was 29.1%; in [9] it was -21.6% (active); in [10], -49.9% (active); in assay [11], -38.7% (active); in assay [12], 41.1%. Further, the growth in assay [13] is 67.8%; in assay [14], -18.6% (active); in assay [15] it was 42.5%; in assay [16], 25.6%; in [17], -34.3% (active); in assay [18] it was -2.92% (active). The growth in assay [19] was 27.1%.

For `O=c1c2cc(F)ccc2sc2c(N3CCNCC3)nc3ccc(F)cc3c12`, the growth in assay [1] was 90.5%; in assay [2] it was 66.4%; in assay [3] it was 54.2%; in assay [4], 31.8%; in assay [5] it was 26.6%; in [6], -41.6% (active). Moreover, the growth in assay [7] was -96.9% (active); in assay [8] it was 45.5%; in [9], -12.1% (active); in assay [10], -36.5% (active); in assay [11], -46.3% (active); in assay [12], 3.1% (active). In addition, the growth in assay [13] is 60.3%; in assay [14], -63.8% (active); in [15], 84%; in [16] it was 36.3%; in assay [17], -84.1% (active); in [18] it was 46.6%. In addition, in [19], the growth is 4.72% (active).

For the molecule `COc1ccc2nc(NC(=O)c3cccnc3Nc3ccc(S(N)(=O)=O)cc3)sc2c1`, the growth in assay [1] was 103%; in assay [2] it was 92%; in assay [3], 110%; in [4] it was 126%; in assay [5], 99%; in assay [6], 90%. In addition, the growth in [7] was 76.1%; in [8], 93.5%; in assay [9] it was 59.3%; in [10], 63.3%; in assay [11], 59.6%; in [12], 97.1%. Further, the growth in [13] is 102%; in assay [14], 81.7%; in assay [15], 116%; in assay [16], 134%; in assay [17], 98.9%; in assay [18] it was 96.7%. Also, the growth in [19] was 104%.

On to `CCn1cnc2c1c(=O)[nH]c(=O)n2CC1CCC(CNS(=O)(=O)c2ccc(OC3CCOCC3)c(F)c2)CC1` (centres undefined), for which the growth in assay [1] was 74.8%; in assay [2], 68.1%; in assay [3], 62.9%; in assay [4], 55.2%; in assay [5] it was 33.7%; in assay [6], 72.2%. In addition, the growth in [7] is 46.2%; in assay [8], 67.1%; in [9], 52.6%; in assay [10] it was 63%; in assay [11], 49.6%; in assay [12], 60.5%. Moreover, the growth in assay [13] is 64.1%; in [14] it was 42%; in assay [15] it was 31.9%; in assay [16], 62.6%; in assay [17], 60.5%; in assay [18], 15.9%. Besides, the growth in [19] was 95.8%.

Take `O=C1/C(=C/c2ccccc2[N+](=O)[O-])Oc2ccc(O)c(O)c21`: the growth in assay [1] is 43.1%; in [2] it was 63.9%; in [3], 31.1%; in assay [4], 28.7%; in [5], 80.4%; in assay [6], 17.7%. Further, the growth in assay [7] is 15.1%; in assay [8] it was 65.7%; in assay [9], 8.79% (active); in [10], 18.1%; in [11] it was 36.1%; in [12] it was 25.5%. The growth in [13] was 48.8%; in assay [14] it was 47.9%; in [15] it was 93.1%; in [16], 48.5%; in assay [17], 35.1%; in assay [18] it was 21.1%.

As to `NCCOc1ncccc1/C=C1\C2C=CC=CC2C2C=CC(F)=CC12` (centres undefined), the growth in [1] was 113%; in assay [2], 43.9%; in assay [3], -3.7% (active); in [4], -0.645% (active); in assay [5], 41.7%; in assay [6] it was -34% (active). Further, the growth in assay [7] is 25%; in assay [8] it was 17.2%; in assay [9], 3.62% (active); in assay [10] it was 0.118% (active); in assay [11], 0.916% (active); in [12], 25.7%. The growth in assay [13] is 31.3%; in assay [14], 68.3%; in assay [15] it was 20.1%; in assay [16], 29.9%; in assay [17] it was 35%; in assay [18] it was 61.5%. In assay [19], the growth is 27.8%.

As for `Cc1cccc2c(=O)c3c(sc12)c(NCc1ccccc1)nc1ccccc13`, the growth was 101% in assay [1]; 89.7% in assay [2]; 93.6% in [3]; 66.5% in assay [4]; 105% in assay [5]; 90.9% in assay [6]. Also, the growth in [7] is 76.4%; in [8], 72.4%; in assay [9] it was 100%; in assay [10] it was 92.1%; in assay [11], 74.4%; in [12] it was 100%. For the same molecule, the growth in assay [13] is 75.6%; in [14] it was 87.6%; in assay [15] it was 88.7%; in assay [16] it was 74.3%; in assay [17] it was 106%; in assay [18] it was 98.7%. The growth in [19] is 97.2%.

As to `O=C(N/N=C/[C@@H](O)[C@H](O)[C@H](O)CO)c1ccc(NC(=O)c2cccnc2)cc1`, the growth in assay [1] was 120%; in assay [2], 100%; in assay [3] it was 97.1%; in [4], 82.9%; in assay [5], 106%; in assay [6] it was 101%. For the same molecule, the growth in assay [7] is 96.1%; in assay [8], 102%; in assay [9], 98.5%; in assay [10], 113%; in [11], 95.7%; in assay [12], 105%. In addition, the growth was 103% in assay [13]; 114% in assay [14]; 99.1% in [15]; 109% in assay [16]; 112% in [17]; 104% in [18].

The record behind these values is PubChem BioAssay (NCI).
